Compound activity from PubChem BioAssay.
HTR2A ag – activates the mouse 5-HT2A serotonin receptor; P35363; CHO-K1 mHTR2A beta-arrestin complementation, luminescence; percent of 30 µM serotonin response; activation, % at 7.6 µM; actives 0.66% (n = 360,000);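 active = activation above a run cutoff, the mean activation of all tested compounds plus 3 SD, cut at about 14% in these data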;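 also: 0% = plate median of compound wells and 100% = 30 µM serotonin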
TLR9-MyD88 block – TLR9-MyD88 interaction inhibition | Q9NR96+Q99836 | CHO BLA complementation TLR9-MyD88, CCF4 FRET ratio | inhibition, % at 4.98 µM | actives 0.21% (n = 340,000) | AID 504734;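 active = inhibition above the mean over all tested compounds plus 3 SD, cut at about 21% in these data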;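 also: 0% = DMSO only wells and 100% = clavulanate BLA inhibitor control wells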
Rtt109 Vps75 – blocks Candida albicans Rtt109/Vps75 acetyltransferase activity. purified Rtt109/Vps75, ThioGlo CoA-SH fluorescence, 4 h. AID 540336. Q5AAJ8. actives 0.16% (n = 330,000). inhibition, % at 34.9 µM;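 active = inhibition of at least 50% in every replicate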
NOD2 RIPK2 PPI – blocks binding of human NOD2 to RIPK2. O43353. CHO BLA complementation NOD2-RIPK2, CCF4 ratio. inhibition, % at 4.98 µM. actives 0.38% (n = 360,000). AID 624267; in the data active = inhibition above about 21%;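 also: 0% = vehicle only and 100% = reference blocker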
TLR4-MyD88 BLA – TLR4-MyD88 interaction inhibition in cells; AID 861; HeLa CL3-4 TLR4/MyD88 BLA complementation, FRET ratio; inhibition, % at 8.4 µM; actives 0.18% (n = 200,000); in the data active = inhibition above about 25%;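 also: 0% = vehicle and 100% = reference inhibitor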
LANA-H2B inh – blocks KSHV LANA binding to histone H2A/H2B | Q9QR71 | cell-free LANA-H2A/H2B peptide, fluorescence polarization | inhibition, % (test concentration not listed) | actives 0.6% (n = 320,000); in the data active = inhibition mostly above about 10%, no sharp cut-off; inactive = mostly below about 6.7%
Target sequence (Q9QR71 whole entry, looked up): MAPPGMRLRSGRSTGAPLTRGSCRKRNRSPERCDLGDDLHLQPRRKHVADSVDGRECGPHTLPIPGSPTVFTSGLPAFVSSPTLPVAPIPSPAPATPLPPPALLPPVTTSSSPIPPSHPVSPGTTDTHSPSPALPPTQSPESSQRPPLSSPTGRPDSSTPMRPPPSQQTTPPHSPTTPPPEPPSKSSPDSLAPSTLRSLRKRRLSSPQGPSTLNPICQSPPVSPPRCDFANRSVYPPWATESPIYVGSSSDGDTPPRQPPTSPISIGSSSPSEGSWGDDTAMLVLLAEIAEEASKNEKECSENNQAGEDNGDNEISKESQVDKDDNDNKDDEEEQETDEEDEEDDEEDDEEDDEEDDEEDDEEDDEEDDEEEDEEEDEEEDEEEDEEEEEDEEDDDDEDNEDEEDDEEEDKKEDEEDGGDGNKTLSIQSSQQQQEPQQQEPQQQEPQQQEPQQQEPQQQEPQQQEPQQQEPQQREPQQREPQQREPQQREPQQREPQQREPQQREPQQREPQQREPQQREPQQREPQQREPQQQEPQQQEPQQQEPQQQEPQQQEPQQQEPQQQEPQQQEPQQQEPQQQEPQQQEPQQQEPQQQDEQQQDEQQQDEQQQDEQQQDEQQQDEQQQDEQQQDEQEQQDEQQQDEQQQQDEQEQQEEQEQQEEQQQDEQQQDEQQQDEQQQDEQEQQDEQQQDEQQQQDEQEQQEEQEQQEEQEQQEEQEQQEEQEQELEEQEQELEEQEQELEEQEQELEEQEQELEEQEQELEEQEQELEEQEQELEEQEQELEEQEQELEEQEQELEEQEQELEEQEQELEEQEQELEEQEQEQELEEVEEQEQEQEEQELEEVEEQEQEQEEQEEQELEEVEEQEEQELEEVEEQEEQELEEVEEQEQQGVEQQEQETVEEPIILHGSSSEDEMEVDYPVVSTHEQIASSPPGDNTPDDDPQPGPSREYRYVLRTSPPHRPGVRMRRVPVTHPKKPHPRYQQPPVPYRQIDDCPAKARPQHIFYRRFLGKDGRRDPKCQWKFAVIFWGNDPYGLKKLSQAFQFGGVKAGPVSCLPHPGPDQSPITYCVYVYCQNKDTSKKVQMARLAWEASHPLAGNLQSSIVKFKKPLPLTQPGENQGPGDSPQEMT
TLR9-MyD88 cf – confirmation of human TLR9-MyD88 binding inhibitors. AID 540250. inhibition, % at 4.98 µM. shares compounds with TLR9-MyD88 block. CHO TLR9/MyD88 BLA complementation, CCF4 FRET ratio. actives 51% (n = 680);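 active = mean inhibition across three repeats above about 21% taken from the earlier screen, limit read from the data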;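 also: blue over green emission ratio reports constitutive TLR9 MyD88 association via BLA complementation; 0% = DMSO vehicle wells and 100% = clavulanate BLA inhibitor wells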
BLA nonselective – counter-screen for TLR9-MyD88 inhibitors: non-selective beta-lactamase inhibitors; inhibition, % at 4.98 µM; actives 7% (n = 680); shares compounds with TLR9-MyD88 block; CHO-BLA cells, CCF4 FRET ratio, BLA reporter;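 active = mean inhibition above a 50% cutoff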;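 also: counterscreen of TLR9-MyD88 hits on CMV-driven BLA in CHO-K1 cells; 0% = DMSO alone and 100% = clavulanate blocking BLA; higher means less blue over green ratio so more BLA blockade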
TLR9 CHO tox – CHO cell toxicity counter-screen for TLR9-MyD88 inhibitors; TLR9-MyD88 CHO cells cytotoxicity, luminescence; actives 39% (n = 680); shares compounds with TLR9-MyD88 block; inhibition, % at 4.98 µM; in the data active = inhibition above about 11%
* marks the source's active call; other numbers are inactive results; i = inactive; ? = inconclusive; / = not tested or not shown. Sampled rows, rich in hits. Any-hit rate of the full collection: about 1.8%.

SMILES	HTR2A ag	TLR9-MyD88 block	Rtt109 Vps75	NOD2 RIPK2 PPI	TLR4-MyD88 BLA	LANA-H2B inh	TLR9-MyD88 cf	BLA nonselective	TLR9 CHO tox
CC1(C(=O)NS(=O)(=O)C2CC2)CCN(C(=O)C2(c3ccc(Cl)cc3)CCCC2)C1 (stereo unspecified)	1	/	/	-2	/	/	/	/	/
O=C(OCc1ccccc1)N1CCN(C(c2ccnc3ccccc23)c2nnnn2-c2ccc3c(c2)OCCO3)CC1 (stereo unspecified)	-3	/	/	5	/	/	/	/	/
CCN(CC)c1ccc2cc(-c3nnc(-c4ccc(Br)cc4)o3)c(=O)oc2c1	/	/	/	/	11	/	/	/	/
Cc1cc(C)cc(NC(=O)/C=C/c2ccc([N+](=O)[O-])s2)c1	-1	-1	18	9	2	-2	/	/	/
O=C(COC(=O)c1ccc2c(c1[N+](=O)[O-])C(=O)c1ccccc1C2=O)NC1CC1	-7	25*	2	19	7	-9	12	-4	19*
CCOc1cc(C(=O)OC(C(=O)NC(=O)NC)c2ccccc2)ccc1OCC(=O)N1CCOCC1 (stereo unspecified)	-4	-1	-2	0	/	4	/	/	/
CCCn1c(/C=C/c2cc[n+](C)cc2)nc2ccccc21	2	30*	i	16	/	0	17	22	-1
CCn1ncc(C2=NOC(C(=O)Nc3ccc(C)cc3)C2)c1C (stereo unspecified)	-3	-3	4	-3	6	4	/	/	/
CN(C)CC1CC/C(=C\c2ccc(O)cc2)C1=O (stereo unspecified)	-4	28*	-8	65*	/	/	24*	2	97*
Cc1ccc(NC(=O)c2cccc(C(F)(F)F)c2)cc1NC(=O)c1[nH]cnc1C(N)=O	2	28*	-9	-6	/	0	2	5	-3
Nc1nnnn1/N=C/c1cc(Cl)cc(Cl)c1O	7	23*	5	6	/	2	24*	28	-4
O=C(N/N=C/c1cccc2ccccc12)c1cc2ccccc2o1	-4	23*	4	-5	/	/	3	-2	4
CCn1cc(C(=O)OCC(=O)c2ccccc2)c(=O)c2ccc(C)nc21	1	7	-9	2	-3	/	/	/	/
COc1cc(/C=C/C(=O)OCC(=O)Nc2ccc3[nH]c(=O)[nH]c3c2)ccc1OC(F)F	0	23*	/	-10	/	/	7	3	7
O=S1(=O)Nc2c(ccc3cccnc23)-c2ccccc21	-11	21*	3	25*	7	-2	33*	17	99*
COc1ccc(CCNC(=O)c2ccc(OCC(=O)N3CCOCC3)c(OC)c2)cc1OC	9	2	0	-8	/	2	/	/	/
CCCc1nnc(NC(=O)c2nc(S(=O)(=O)Cc3cccc(C)c3)ncc2Cl)s1	3	1	?	20	/	0	/	/	/
O=C1c2cccc3c(O)ccc(c23)C(=O)N1c1ccc(Cl)cc1	-6	27*	-8	7	/	23*	12	15	0
N#Cc1ccc(-c2cccnc2)nc1SCC(=O)c1ccccc1	0	21*	-7	14	/	-4	9	9	10
Cc1ccc(C)c(S(=O)(=O)N2CCN(CC(=O)N3CCc4ccccc4C3)CC2)c1	-3	36*	3	-10	-6	1	-2	3	0
CC(C)Cc1nnc(NC(=O)c2cc([N+](=O)[O-])ccc2N2CCOCC2)s1	-8	-10	11	-16	/	0	/	/	/
O=S(=O)(Nc1cccc2ncccc12)c1cccs1	-12	29*	-12	52*	5	-5	26*	12	103*
O=C(COC(=O)/C=C/c1cccc(C(F)(F)F)c1)NC(=O)NCc1ccccc1	4	0	-1	5	/	/	/	/	/
OCc1cccc(Nc2ncnc3sc4c(c23)CCCCC4)c1	-1	10	-7	-4	/	2	/	/	/
CCOC(=O)COc1ccc2ccccc2c1/C=C/[N+](=O)[O-]	0	24*	-6	-1	0	-1	34*	-3	90*
SMILES	HTR2A ag	TLR9-MyD88 block	Rtt109 Vps75	NOD2 RIPK2 PPI	TLR4-MyD88 BLA	LANA-H2B inh	TLR9-MyD88 cf	BLA nonselective	TLR9 CHO tox
CC1c2ccsc2CCN1C(=O)NC(=O)c1ccc(Cl)cc1 (stereo unspecified)	3	/	-1	3	/	2	/	/	/
Cc1nnc(Sc2cc(NCCO)c([N+](=O)[O-])c3nonc23)s1	-2	21*	-20	10	2	/	23*	3	98*
O=C(O)c1ccccc1C(=O)NCc1ccc2c(c1)OCO2	5	3	15	-10	/	-9	/	/	/
Cc1cccc(C)c1NC(=O)C1(C)CSCC(=O)N1Cc1ccco1 (stereo unspecified)	0	/	/	4	/	/	/	/	/
COc1ccc(CC(N)c2csc(NC(=O)c3cccs3)n2)cc1 (stereo unspecified)	-2	/	/	-10	/	/	/	/	/
O=C1c2ccccc2NC(c2ccc(-c3cccc([N+](=O)[O-])c3)o2)N1O (stereo unspecified)	3	22*	11	3	2	7	8	7	43*
OCCOCCNc1ncnc2c1cnn2-c1ccc(Cl)cc1	-2	-5	-4	9	-1	-3	/	/	/
CCOC(=O)Cn1cc(/C=C/[N+](=O)[O-])c2ccccc21	0	-2	-1	-7	5	3	/	/	/
CN(CC(=O)Nc1ccccc1Br)C(=O)c1ccc(COc2ccccc2)cc1	-6	2	-15	-14	/	-4	/	/	/
COc1ccc(-c2noc(N3CCC(C(=O)Nc4ccc(OC)cc4OC)CC3)n2)cc1	-3	3	5	-4	/	-3	/	/	/
O=S(=O)(c1ccccc1)c1nc(Nc2cccc(O)c2)sc1Cl	-3	21*	6	7	-8	-2	-1	-3	-1
CCCCCc1c(C)nc(N2CCc3ccccc3C2)[nH]c1=O	-6	9	5	-6	12	/	/	/	/
O=[N+]([O-])c1cnc(Sc2ccncn2)s1	-1	31*	2	80*	/	-1	46*	1	99*
